Hit rate of the full screen: of about 16,000 compounds, about 260 (1.6%) were called active. Roughly 14% stayed inconclusive and do not appear here. The call rests on the fitted dose curve; in most records, active means well fitted inhibition curve with a large enough effect; inconclusive means small, poorly fitted or top-dose-only effect; inactive means no such curve, though single readings can be large or run the other way. The entries come from a sample that favours actives as a whole. The source holds several records for some structures; these can differ, active in one and inactive in another.
Target: Rap guanine nucleotide exchange factor 4 (Homo sapiens) (UniProt Q8WZA2)
Assay: Validation qHTS for antagonist of cAMP-regulated guanine nucleotide exchange factor 4 (EPAC2); further: nearly all actives have a fitted effect of over 40% in size
Conditions: EPAC2 Rap1B BODIPY-GDP exchange, fluorescence; series mostly up to 112 µM; activity, negative = inhibition: at the top concentration
Description: Principle Investigator: Xiaodong Cheng Ph.D. The University of Texas Medical Branch, […], TX MLPCN Grant: NS066510 In multi-cellular eukaryotic organisms, the effects of cAMP are transduced by two ubiquitously-expressed intracellular cAMP receptors, the classic protein kinase A/cAMP-dependent protein kinase (PKA/cAPK) and the more recently discovered exchange protein directly activated by cAMP/cAMP-regulated guanine nucleotide exchange factor (EPAC/cAMP-GEF). Both PKA and EPAC are ubiquitously expressed in all tissues, and an increase in intracellular cAMP levels will lead to the activation of both PKA and EPAC. Therefore, careful dissections of the individual role and relative contribution of EPAC and PKA within the overall cAMP signaling in various model systems are critical for further elucidating the mechanism of cAMP signaling. To date no EPAC-specific antagonists and agonist, as well as isoform-specific agonists have been reported, and developing EPAC-specific pharmacological probes to determine the physiological functions that EPAC play in the overall cAMP-mediated signaling remains a major challenge within the research field. Furthermore, identified regulators of EPAC may lead to new mechanism-based therapeutic strategies specifically targeting the EPAC / cAMP-signaling components as EPAC has been implicated to play important roles in major human pathological conditions such as diabetes, heart disease, and cancer. This qHTS will be used to screen the Molecular Libraries Small Molecule Repository (MLSMR) as a concentration-titration series using the NCGC unique quantitative screening (qHTS) platform to find activators for EPAC1. In addition, this assay will also be used as a counterscreen for the EPAC2 qHTS. This fluorescent based assay is developed and validated for EPAC1 that measures exchange using EPAC effector Rap1 complex with BODIPY-GDP, a GDP analog with a tethered fluorophores. Activators are identified by monitoring the change in fluorescence signal as the exchanged free BODIPY-GDP has a reduced fluorescence compared to Rap1-bound BODIPY-GDP. Increase in signal (activation) is the desired outcome for the EPAC1 agonist while no activity in this assay is desired for the EPAC2 agonist counterscreen. Reference: [1] de Rooij, J., Zwartkruis, F. J., Verheijen, M. H., Cool, R. H., Nijman, S. M., Wittinghofer, A., and Bos, J.L. (1998) Nature 396, 474-477.
Briefly, three uL of reagents (100 nM EPAC2, 250 nM RAP1B-BODIPY-GDP, 50 uM GDP) were dispensed into a 1536-well Greiner black solid-bottom medium binding assay plate. Controls and test compounds (23 nL) were transferred to the plate via a Kalypsys pin tool equipped with a 1536-pin array. The plates were centrifuged at 1,000 rpm for 15 seconds followed by 5 minute incubation at room temperature. The assay plates were read at 5 minute intervals for 30 minutes in the ViewLux plate reader using 480nm excitation and 540nm emission filters. The results were normalized to the agonist positive control of 6.5 mM cAMP.
Potency means the concentration at half of the fitted maximal effect.

Rap guanine nucleotide exchange factor 4 (Homo sapiens), sequence (Q8WZA2 whole entry, looked up): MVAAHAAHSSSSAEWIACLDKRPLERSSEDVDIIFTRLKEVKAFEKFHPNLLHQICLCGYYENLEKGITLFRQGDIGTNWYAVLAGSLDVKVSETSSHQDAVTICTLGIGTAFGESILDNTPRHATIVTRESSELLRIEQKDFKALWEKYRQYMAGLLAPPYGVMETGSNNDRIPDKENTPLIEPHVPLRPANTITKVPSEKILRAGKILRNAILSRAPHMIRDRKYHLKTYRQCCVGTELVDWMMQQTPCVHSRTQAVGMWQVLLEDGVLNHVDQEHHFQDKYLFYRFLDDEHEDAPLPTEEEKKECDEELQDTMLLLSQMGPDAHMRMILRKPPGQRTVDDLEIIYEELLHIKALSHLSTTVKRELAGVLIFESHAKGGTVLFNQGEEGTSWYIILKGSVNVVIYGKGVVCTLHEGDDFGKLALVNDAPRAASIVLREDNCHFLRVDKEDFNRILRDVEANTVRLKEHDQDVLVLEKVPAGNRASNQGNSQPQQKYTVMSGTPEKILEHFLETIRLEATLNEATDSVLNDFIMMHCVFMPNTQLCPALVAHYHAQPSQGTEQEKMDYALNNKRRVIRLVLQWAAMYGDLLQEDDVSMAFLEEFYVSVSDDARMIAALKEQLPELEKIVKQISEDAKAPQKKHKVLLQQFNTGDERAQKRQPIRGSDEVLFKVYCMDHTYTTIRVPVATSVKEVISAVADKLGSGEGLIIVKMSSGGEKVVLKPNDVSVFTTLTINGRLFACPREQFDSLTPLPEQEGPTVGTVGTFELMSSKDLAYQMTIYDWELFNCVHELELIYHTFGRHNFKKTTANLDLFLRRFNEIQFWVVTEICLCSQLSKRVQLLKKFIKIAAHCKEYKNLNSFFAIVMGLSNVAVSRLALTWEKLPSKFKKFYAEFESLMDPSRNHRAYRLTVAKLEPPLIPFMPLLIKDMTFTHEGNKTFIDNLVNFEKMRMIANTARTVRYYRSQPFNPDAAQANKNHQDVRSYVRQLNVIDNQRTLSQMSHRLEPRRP

activity, negative = inhibition, inactive:
CC(C)(C)c1ccc(C(=O)C[N+]2(C)CCCc3ccccc32)cc1 (stereo not drawn) -5.47%
COc1ccc(-n2c(=O)c(-c3cn(C)c4ccccc34)nc3cnc(OC)nc32)cc1 -21.3%
COc1ccc(Oc2ncc3nc(C)c(=O)n(-c4ccccc4)c3n2)cc1 -7.31%
COc1ccc(CC(N)C(=O)NC2C(O)[C@H](n3cnc4c(N(C)C)ncnc43)O[C@@H]2CO)cc1 (stereo partly drawn) -11.5%
Nc1nc2[nH]c(=O)c(=O)[nH]c2c(=O)[nH]1 -5.47%
COc1ccccc1CNc1ncnc2ccc(-c3c(C)noc3C)cc12 -16%
COc1cc(-c2cccnc2)cc2c1OCCN(C(=O)Cc1csc(C)n1)C2 -11.1%
O=C1CCC[C@@H]2C[C@@]3(C[C@@H]4CCN1[C@H]24)Nc1ccccc1NC3=NCc1ccccc1 8.03%
CCNc1ncc2ncc(=O)n(CCc3ccccc3)c2n1 -6.79%
CC(=O)OCC(=O)[C@@]1(O)CCC2C3CCC4=CC(=O)CC[C@]4(C)C3C(=O)C[C@]21C (stereo partly drawn) -22.4%
CC(C)NC(=O)N1CC[C@@]2(CCCN(C(=O)c3ccco3)C2)C1 -26.8%
Cc1nc2cnc(N3CCNCC3)nc2n(CCc2ccccc2)c1=O -20.3%
COc1ccc2c(c1)CCc1cnc(-n3ncc(C(=O)NCc4cccnc4)c3C3CC3)nc1-2 6.6%
CCc1noc(C)c1C(=O)NCCN1Cc2cc(OC)ccc2OC(CC)C1 (stereo not drawn) -18.1%
Cc1c(O)cc(O)c2c(=O)c(-c3ccc(O)cc3)coc12 -5.64%
Cc1nnc(C(=O)NC(C)(C)c2nc(C(=O)NCc3ccc(F)cc3)c(O)c(=O)n2C)o1 13.2%
Cc1ccc(CN2CCCOCCS2(=O)=O)cc1 -2.57%
Cc1ncc2c(c1CNS(=O)(=O)N(C)C)CCN(C(=O)c1ccccc1F)C2 -14.3%
CCC1(C2CCN(Cc3cccnc3)CC2)NC(=O)N(CC2COc3ccccc3O2)C1=O (stereo not drawn) -20.3%
FC(F)(F)c1cccc(-c2cn[nH]c2C2CCCN(Cc3cccn3-c3ccccn3)C2)c1 (stereo not drawn) -16.2%
COc1ccccc1C(=O)N[C@@H]1c2ccccc2C2(CCN(C(=O)c3csnn3)CC2)[C@H]1OC -9.95%
CCOc1ccc2nc(N3CCCN(CCCn4cccn4)CC3)nc(C)c2c1 -5.1%
COC(=O)c1c(OCc2ccc(F)cc2)cc(=O)n2c1CCN(Cc1ccc3cccnc3c1)CC2 -20.7%
CC(N)(C(=O)O)c1ccc(-c2nn[nH]n2)cc1 (stereo not drawn) 3.75%
COc1ccc(CN(C)CCn2cc(C(=O)N3CCSCC3)nn2)cc1C -9.24%
COc1ccccc1-c1ccc(C(=O)N(C)C(C)c2ccon2)c(N2CCN(c3ccccc3F)CC2)n1 (stereo not drawn) -16.9%
c1ccc(CN2CCN(Cc3ccc4c(c3)CN(Cc3c[nH]c5ccccc35)CCO4)CC2)nc1 1.14%
COc1ccccc1-c1ccnc(-n2ncc(C(=O)NCCCN3CCOCC3)c2C)n1 -2.97%
COCCNc1cc(-c2c(C)noc2C)ncn1 -5.38%
CS(=O)(=O)N1CCC2(CC1)CN(c1ccncc1)C2 -32.4%
CC(O)[C@@H](N)C(=O)O (stereo partly drawn) 12.4%
COc1cccc(Nc2ncc3ncc(=O)n(C4CC4)c3n2)c1 -20.3%
CC(=O)O[C@]1(C(C)=O)CC[C@H]2[C@@H]3C=C(C)C4=CC(=O)CC[C@]4(C)[C@H]3CC[C@@]21C -0.525% [at 56.6 µM]
COCCn1c(=O)c(-c2ccc(OC)cc2)nc2cnc(Oc3cccc(Cl)c3)nc21 -28.7%
CC(C)=CCN1CCC2(CCc3ccccc32)CC1 4.49%
C[C@@H]1O[C@@H](OC[C@H]2O[C@@H](Oc3c(-c4cccc(O)c4O)oc4cc(O)cc(O)c4c3=O)[C@H](O)[C@@H](O)[C@@H]2O)[C@H](O)[C@H](O)[C@H]1O -20.9%
COCCn1c(=O)c(-c2ccccc2)nc2cnc(N3CCOCC3)nc21 -0.915%
COc1cccc(Cn2c(=O)c(-c3ccccc3)nc3cnc(OC)nc32)c1 -28.4%
COC(=O)C1CCCCN1Cc1ccc2c(c1)CN(Cc1cc(OC)c3c(c1)OCO3)CCO2 (stereo not drawn) -25.8%
Cc1nc2cnc(Nc3ccccc3)nc2n(C[C@H]2CCCO2)c1=O -3.7%
N#Cc1ccc(CN2CCCC3(CCN(C(=O)c4ccco4)CC3)C2)cc1 -18.6%
CN(C)c1ccc(/C=C/c2c3ccccc3nc3ccccc23)cc1 -10.7%
COc1ccc2c(=O)cc(-c3ccccc3)oc2c1O -30.4%
COC(=O)N1CCC2(CCCN(c3ccncc3)C2)CC1 1.24%
COC1(C2=NCCN2)COc2ccccc2O1 (stereo not drawn) -22%
CC(=O)O[C@]1(C(C)=O)CC[C@H]2[C@@H]3CCC4=CC(=O)CC[C@]4(C)[C@@]3(F)[C@@H](O)C[C@@]21C -8.39%
COC(=O)N1CCC2(CCCN(Cc3ccccc3OC)C2)CC1 -12.2%
Cc1cccc(CNC(=O)c2cnn(-c3nccc(-c4ccccc4F)n3)c2C2CC2)n1 13.1%
COc1ccc(F)c(CN2CCC3(CCC(CNC(=O)c4ccn(C)n4)O3)CC2)c1 (stereo not drawn) -3.57%
O=c1c(O)c(Br)ccc2c(Br)c(O)c(O)c(O)c12 6.67%
N#Cc1cccc(-c2ccc3ncnc(NCc4cccs4)c3c2)c1 -7.28%
c1cncc(CNc2ccnc(-c3ccc4c(c3)OCO4)n2)c1 -16.8%
COc1ccc(NC(=O)N2CC3(CCN(C(=O)c4cccn4C)CC3)C2)cc1 -24.9%
O=C(c1cnccn1)N1CCC[C@@]2(CCN(Cc3ccncc3)C2)C1 -20.6%
COc1ccccc1CN1CC2(CCN(S(=O)(=O)c3ccccc3)CC2)C1 -22.4%
CN(C)C(=O)c1ccc(-c2cncnc2NC2CCNCC2)cc1 -12.4%
NCCC(=O)c1ccccc1N -11%
CC(=O)OCC(=O)C1CCC2C3CCC4=CC(=O)CC[C@@]4(C)C3CC[C@]12C (stereo partly drawn) -10.5%
c1ccc(CNc2ncncc2-c2cccnc2)cc1 -8.54%
CCOC(=O)N1CCN(Cc2ccc3c(c2)CN(C(=O)c2cccc(-n4cccn4)c2)CCO3)CC1 -2.38%

Potency, inactive:
CC1OC(OCC2OC(Oc3c(-c4ccc(O)c(O)c4)oc4cc(O)cc(O)c4c3=O)C(O)C(O)C2O)[C@@H](O)C(O)C1O (stereo partly drawn)

Potency, 56.2 µM (active) and inactive:
Oc1cc2c(cc1O)CN(C(=S)NCCc1ccc(Cl)cc1)CCC2

Potency, active:
CCOC(=O)N1CCC(N2CCOc3ccc(CN4CCC(O)(c5cccnc5)CC4)cc3C2)CC1 79.4 µM
